Among all 2,400 compounds or so, about 1,400 (58%) were called active.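 The calls were made as follows: active = inhibition of 30% or more at any tested dose; inconclusive = primary hits over the limit that were never retested; inactive = the rest.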 The set was probably picked from earlier hits. The list shows a part of the results.

This test is described as follows: ADP Hunter readout inhibition without MgcRacGAP – biochemical, coupled enzyme counter-screen, artefact control for MgcRacGAP inhibitor project, dose response (AID 624351).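 Also: signal is the ADP detection kit reading of free GDP without any GAP enzyme.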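 As to inhibition: 0% = median positive control wells and 100% = median negative control wells.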 To be noted: fluorescence, no MgcRacGAP; series mostly up to 80 µM; inhibition: at the top concentration. On the technique in general: The purpose of a counterscreen is to sort out artefacts and off-target activity.
As for `CCS(=O)(=O)c1cc([N+](=O)[O-])c(Sc2ccccc2N)s1`, the “inhibition” value is 12.6% (inactive).
`Clc1ccc(CNc2ccc(N3CCN(Cc4ccccc4)CC3)cc2)cc1`: the IC50 is 30.3 µM (active).
On the same count and under the same terms, the figure for `Cc1cc(O)ccc1NC(=O)c1ccccc1` is 71 µM (active); for `CCCCn1c(C)cc2cc(O)ccc21` it is 30.4 µM (active); for `Cc1cc(Br)cc(C=Nc2ccc(N3CCOCC3)cc2)c1O` it is 14.7 µM (active).
Same read-out and setting: the same measure for `CC(=O)Nc1ccc(N=Nc2ccc(O)cc2)cc1`: 24.5 µM (active); for `Cc1ccc(S(=O)(=O)Nc2ccc(N(C)C)cc2)cc1`: 31.3 µM (active).
`CN(C)c1ccc(O)c2c1CC1CC3[C@@H](N(C)C)C(=O)C(C(N)=O)=C(O)[C@]3(O)C(=O)C1=C2O` (stereo partly drawn): the “inhibition” value was -7.5% (inactive).
`Nc1ccc2nc(-c3ccc(Cl)cc3)[nH]c2c1`: the IC50 is 67.3 µM (active).
Take `Nc1ccc(-c2nc3ccc(N)cc3o2)cc1`: the IC50 is 44.4 µM (active).
With `Cc1ccc(Nc2n[nH]c(=S)s2)cc1`, the half-inhibitory concentration (IC50) was 50.6 µM (active).
Take `COc1cc(CN2CCC(C(=O)NC3CCCC3)CC2)cc(Br)c1O`: the “inhibition” value is 7.21% (inactive).
As to `N=C(N)c1ccc(N=Nc2c(O)ccc3c2[nH]c2ccccc23)cc1`, the IC50 was 18 µM (active).
Take `CC1=CC(C)(C)N(C(=O)CNC2CCCC2)c2cc(C)ccc21`: the “inhibition” value was 20.2% (inactive).
Same read-out and setting: the figure for `CCN(CC)S(=O)(=O)c1ccc(C)c(NC(=O)CN2CCN(Cc3ccccc3)CC2)c1` is 23.3% (inactive).
In the case of `CSc1nc(C)c2c(n1)N(c1ccc(O)cc1)CC2`, the IC50 is 16.2 µM (active).
Same read-out and setting: the same measure for `Nc1ccc2nc(C3CCCCC3)[nH]c2c1`: 71.9 µM (active); for `Cc1cc(=O)c2c(O)c(O)ccc2o1`: 41.8 µM (active).
As to `Nc1[nH]c2cc([N+](=O)[O-])ccc2c1-c1ccccn1`, the 50% inhibitory concentration (IC50) is 75.4 µM (active).
As for `COc1cc2c(cc1N)-c1ccc(N)cc1C2`, the IC50 was 36.1 µM (active).
For the compound `Cc1cc(C)c2c(=N)c3ccccc3n(CCCCCCCCn3c4ccccc4c(=N)c4c(C)cc(C)nc43)c2n1`, the “inhibition” value was 25.6% (inactive).
For `CN(C)C(=S)N=c1ssc(=S)n1Cc1ccco1`, the “inhibition” value is 6.25% (inactive).
Turning to `CCOC(=O)c1[nH]c2ccccc2c1NC(=S)Nc1ccccc1`, the half-maximal inhibitory concentration (IC50) is 45.1 µM (active).
`COC(=O)c1cc(NCc2c(F)cccc2Cl)ccc1N1CCOCC1`: the “inhibition” value was 19.7% (inactive).
The same measure, in the same setting: the figure for `O=C1C(=C(I)I)c2ccccc2-c2ccccc21` is 0.01% (inactive).
On to `COc1cc2c(cc1NC(=S)Nc1cccc3ccccc13)oc1ccccc12`, for which the IC50 was 36.9 µM (active).
For the compound `COc1ccc2c(C)cc3n[nH]c(=S)n3c2c1`, the IC50 is 15.8 µM (active).
Take `Cc1[nH]c2ccccc2c1/C=N/Nc1nncn1N`: the IC50 is 62.6 µM (active).
The same measure, in the same setting: the figure for `CC(C)Nc1ccc(Nc2ccnc3cc4ccccc4cc23)cc1` is 22.4 µM (active).
As for `O=C(CN1CCN(c2ccc(O)cc2)CC1)Nc1ccccc1C(=O)NCCc1ccccc1`, the 50% inhibitory concentration (IC50) is 32.9 µM (active).
With `NSc1nc(N)c2nc(-c3ccccc3)c(-c3ccccc3)nc2n1`, the “inhibition” value was 5.16% (inactive).
Take `C/C(=N\NC(=O)CSc1nc2ccccc2o1)c1ccc(O)cc1`: the IC50 was 68.9 µM (active).
With `Nc1ccc2c(c1)[nH]c(=O)c1cc(N)ccc12`, the 50% inhibitory concentration (IC50) is 16.6 µM (active).
On the same count and under the same terms, the same measure for `COc1cc(/C=N/NC(=O)CNC(=O)c2ccc3c(c2)OCCO3)ccc1O`: 58.4 µM (active).
The same measure, in the same setting: the figure for `Cc1oc(-c2ccccc2)cc1C(=O)Nc1ccc(N(C)C)cc1` is 65.5 µM (active); for `CN1C=CC(=CC=C2C=CC(=O)C=C2)C=C1` it is 23.1 µM (active).
Still for that read-out and setting: the same measure for `Cc1ccc(O)c(C=Nc2ccc3[nH]ncc3c2)c1`: 34.5 µM (active).
Take `Clc1ccc(OCCOCCNCc2ccccc2)cc1Cl`: the “inhibition” value is 8.13% (inactive).
Still for that read-out and setting: the figure for `N#CC1=C(S)N(c2ccccc2)C(c2ccc(-c3ccccc3Cl)o2)NC1=O` (stereo not drawn) is 5.31% (inactive); for `CSc1sccc1/C=C(/C#N)C(=O)c1ccco1` it is 3.74% (inactive).
`COc1ccc(-c2ccc(CCC(=O)O)n2-c2ccc(O)cc2)cc1`: the “inhibition” value was 11.4% (inactive).
As for `COc1ccc(N2C(S)=C(C#N)C(=O)NC2c2ccco2)cc1` (stereo not drawn), the “inhibition” value is 6.86% (inactive).
For `CCN(CC)c1ccc(/C=N/O)cc1`, the IC50 was 21.6 µM (active).
On to `Cc1cc(NC(=O)CN2CCN(C)CC2)no1`, for which the “inhibition” value is 17.2% (inactive).
On to `C(=N\N1CCOCC1)/c1nc(-c2ccccc2)n2ccccc12`, for which the half-inhibitory concentration (IC50) was 25.7 µM (active).
The same measure, in the same setting: the figure for `Oc1ccc(/C=N/Nc2nn3cnnc3c3ccccc23)cc1` is 23.3 µM (active); for `CCN(CC)c1ccc(NC(=O)Nc2ccccc2)cc1` it is 53.3 µM (active).
Consider `COc1cc(CNc2ccc(N3CCOCC3)cc2)cc(Br)c1OC`, for which the IC50 is 12.5 µM (active).
Same read-out and setting: the figure for `COc1cc(OC)c(C(=O)Nc2ccc(N(C)C)cc2)cc1OC` is 27.2 µM (active); for `COc1cc(/C=N/NC(=O)C2CCN(CC(O)COCc3ccccc3)CC2)ccc1O` (stereo not drawn) it is 34.1 µM (active); for `Cc1cc(-c2ccccc2)nc(N/N=C/c2ccc(N(C)C)cc2)n1` it is 80 µM (active).
As to `CCOc1cc(/C=N/NC(=O)c2c(-c3ccccc3)noc2C)ccc1O`, the concentration for half-maximal inhibition (IC50) was 60.4 µM (active).
For `O=[N+]([O-])/C=C/c1cc2ccccc2[nH]1`, the “inhibition” value was 0.62% (inactive).
Take `COC(=O)c1ccc2c(c1)C(C)(C)C(/C=C/c1ccc(O)cc1)=[N+]2C`: the “inhibition” value is 17.5% (inactive).
In the case of `CCOC(=O)c1c(N)sc2c1CCS(=O)(=O)C2`, the “inhibition” value was 6.6% (inactive).
Still for that read-out and setting: the same measure for `CCc1ccc2nc3sc(C(=O)O)cc3cc2c1`: 22.5% (inactive).
Same read-out and setting: the same measure for `CN(C)C=Nc1ccc2nc3c(cc2c1)[nH]c1ccccc13`: -11.8% (inactive).
Consider `Nc1ccc2cc3[nH]c4cc(N)ccc4c3nc2c1`, for which the “inhibition” value is -9.55% (inactive).
Still for that read-out and setting: the same measure for `CC(C)N(CCNCC(O)COc1ccc(C(C)(C)c2ccccc2)cc1)C(C)C` (stereo not drawn): 17.9% (inactive).
On to `Cc1cccc(CN2CCN(Cc3ccco3)CC2)c1`, for which the “inhibition” value was 5.3% (inactive).
Still for that read-out and setting: the same measure for `CN1CCCCCC1=Nc1ccccc1C#N`: 22.3% (inactive).
In the case of `N#C/C(=C/c1ccc(N2CCCCCC2)o1)c1ccc(Cl)cc1`, the “inhibition” value is 6.82% (inactive).
The same measure, in the same setting: the figure for `COc1cc(/C=N/NC(=O)c2cc(-c3ccccc3OC(C)C)nc3ccccc23)ccc1O` is 29.6% (inactive); for `COc1ccc(OCCn2ccnc2C)cc1` it is 13.6% (inactive).
`C=CCc1cc(Cl)ccc1OCCNCCN1CCOCC1`: the “inhibition” value is 22.5% (inactive).
Same read-out and setting: the same measure for `CC(C)NCC#CCOc1ccc(Cl)cc1`: 15.6% (inactive).
Consider `Oc1cc(Br)ccc1C=Nc1ccc(N2CCCCC2)cc1`, for which the half-maximal inhibitory concentration (IC50) was 4.33 µM (active).
Consider `COc1cc(N=Nc2c(C)n(C)n(-c3ccccc3)c2=O)ccc1N`, for which the 50% inhibitory concentration (IC50) is 47.2 µM (active).
The same measure, in the same setting: the figure for `Cc1ccsc1/C=N/Nc1nc2ccccc2[nH]1` is 26 µM (active).
Take `O=[N+]([O-])c1ccccc1Nc1ccc(O)cc1`: the IC50 was 16.3 µM (active).
With `CCN1CCN(CCCCOc2ccccc2F)CC1`, the “inhibition” value was 22.8% (inactive).
`CCN(Cc1ccncc1)Cc1ccc(OC)c(OC)c1`: the “inhibition” value is 3.65% (inactive).
Still for that read-out and setting: the same measure for `O=C(CN1CCN(c2ccccn2)CC1)Nc1ccc(F)cc1`: 25.8% (inactive).

As usually defined, the inhibition is the relative decrease from the control value, in per cent. Usually IC50 stands for the midpoint of a concentration-inhibition curve.

These data come from PubChem BioAssay AID624351 (Southern Research Specialized Biocontainment Screening …, 2012).
